# In the OligoGym collection:
# Molecular target: BOLA1
# Test: pooled miR-30 sensor sort-seq; sequence = guide strand
# Settings: shRNA
# Note: reference of the scale not given here.
row,Sequence,sensor-assay potency score (higher = more potent)
1,TAGTGAGTGATTCTTCTCTTTT,-0.956
2,TTCTTGTTCCCACCCAGGCATG,-1.63
3,TCTCGTTGCGAAGCTCTAGCAC,-0.674
4,TTGACCTGAAGCAAGTTGCTAT,-0.107
5,TGGGGGGCTAGTGTCCAGCTGA,-1.56
6,TAGGGGGCTCAGTCCCTCGAAA,-1.29
7,TAACATGGAACATCCGGGCTGC,0.946

# Molecular target: BOP1
# Test: as above
# Settings: shRNA
row,Sequence,sensor-assay potency score (higher = more potent)
1,TCAAACCACACCAGCTTGCTAT,-1.16
2,TTCCTGGATGAAGCGTCCGTAG,-1.83
3,TAGTCAGGATCGTCCATCTTGT,-0.541
4,TTGCTATCGTAGCTCCCACAGA,-1.14
5,TTCGTCATCATCCTCACTGCTG,0.313
6,TTGATGGCGTGCACCATGCGAG,-1.27
7,TTGTACACCATGCCATGGCAGA,-1.35
8,TTGACGGGCACCAGCAAGGGGT,-1.16
9,TCTACATTCACCCTCATCTTGC,-0.893
10,AGGATCGTCCATCTTGTCCAGG,-2.16
11,ATCCAGGTCAAACCACACCAGC,-1.99
12,TTGGGCATCAGCTTCTTGGTGA,0.503

# Molecular target: BRAP
# Test: as above
# Settings: shRNA
row,Sequence,sensor-assay potency score (higher = more potent)
1,TGACATACCGTCCACATCCTAT,-1.06
2,TTTCCTGAACACCACACTCAAA,-1.71
3,TTTCTTTCCACAGACTGCTTTT,-0.773
4,TTAGTAAATATGAATACTCTAA,-0.689
5,TTTTACTTGCAACCAGTCGATG,-1.46
6,TAAATATGAATACTCTAACTGT,-0.208
7,TTCTCTATCCGAACTATCTTGT,-0.12
8,TCTTCTATTGAGTTGAACTGGC,-0.232
9,TAATCGCTACTTTCTCTCCTGG,-0.199
10,TAGGAGATCATTTAGTTTGTGC,0.0397
11,AAAACTATCCGCATCAGCCTGT,0.418
12,TTTAGCTGAGTGCACTTTCTTT,-0.371

# Molecular target: BRD2
# Test: as above
# Settings: shRNA
row,Sequence,sensor-assay potency score (higher = more potent)
1,TGCAGTAACAGCAAGGAGCGGG,-0.301
2,TTTCTCATTCGCTTTCTTGGGG,0.425
3,TTGTTTTCAAGTCTCCTCTTAA,-0.54
4,TATAATTTTGTGATAATCCGGT,0.775
5,TTCTCATTCGCTTTCTTGGGGG,-0.27
6,TTGGATTATATGCACAACTCGG,-1.15
7,TTATTTACAAGTTAGAATCAAC,-0.816
8,TAGGACAATATCATCAGTGGGC,0.486
9,TTTGGGATTGGACACCTCCGGG,-1.12
